Assay outcomes deposited in PubChem BioAssay by National Center for Advancing Translational Sciences (NCATS).
Sampled rows, rich in hits. Any-hit rate of the full collection: about 19%.
ELG1 repair inh = qHTS screen for small molecules that inhibit ELG1-dependent DNA repair in human embryonic kidney (HEK293T) cells expressing luciferase-tagged ELG1. HEK293T ELG1-luciferase reporter, luminescence, 16 h; DNA damage induced by 5-fluorouridine. Potency, µM (top dose mostly 46.1 µM), without a hit: at the top dose activity change, negative = inhibition, most hits filed as inhibitors. 330,000 compounds, 2.3% hits; note: potency is the fitted concentration of half-maximal effect; nearly all actives have a fitted effect of over 55% in size
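Quantitative HTS, concentration-response format. 2,000 cells/well co-treated with 5-fluorouridine and compound, 16 hr in 5% CO2 at 37 °C; ONE-Glo luminescence read after 30 min.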
HT1080NT lethal = qHTS for induction of synthetic lethality in tumor cells producing 2HG: qHTS for the HT-1080-NT fibrosarcoma cell line. HT-1080-NT fibrosarcoma viability, CellTiter-Glo ATP luminescence, 48 h. Potency, µM (series often up to 46.1 µM), inactives show top-dose activity, negative = less viability, hits mostly cytotoxic. 360,000 compounds, 1.6% hits;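 note: NT is the 2HG producing partner of a matched IDH1 knockdown line; potency is the fitted concentration of half-maximal effect; 0% = DMSO-treated cells and -100% = media-only wells without cells; nearly all actives have a fitted effect of over 55% in size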
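HT-1080-NT; 750 cells/well; 5% FBS RPMI; 48 h compound, 37 degrees C; CellTiter-Glo luminescence; curve fitting and curve-class assignment.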
DT40 TDP1 CPT = qHTS for Inhibitors of human tyrosyl-DNA phosphodiesterase 1 (TDP1): qHTS in cells in presence of CPT. 420,000 compounds, 12% hits. Potency, µM (titrated, usually from 46.2 µM), for inactives: at the highest dose activity change, negative = growth inhibition, hits mostly inhibitors. AID 686979, 2013. chicken DT40 Tdp1-/-;hTDP1 cells + 20 nM CPT, ATP luminescence, 48 h; note: potency is the fitted concentration of half-maximal effect; nearly all actives have a fitted effect of over 55% in size
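Chicken DT40 Tdp1-/- cells complemented with human TDP1, 400 cells/well, exposed to compounds plus 20 nM camptothecin for at least 48 h at 37 C; viability read as ATP content by CellTiter-Glo luminescence.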
IL1B secr inh = qHTS for Inhibitors of Inflammasome Signaling: IL-1-beta AlphaLISA Primary Screen | THP-1 LPS/ATP IL-1B secretion, AlphaLISA, 16 h; active compounds read low | activity change, % at 57.5 µM | 360,000 compounds, 4.7% hits | AID 743279, 2014; in the data active = activity change below about -50%; inconclusive = mostly about -30% to -49%
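THP-1 cells pretreated 1 hr with compounds (up to 57.5 uM final), then stimulated with LPS (250 ng/mL final) plus ATP (1.25 mM final); secreted IL-1B measured by AlphaLISA after 16 hr, decreased signal indicating inhibition.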
DT40 TDP1 no CPT = qHTS for Inhibitors of human tyrosyl-DNA phosphodiesterase 1 (TDP1): qHTS in cells in absence of CPT; DT40 Tdp1-/- hTDP1 cells, no CPT, ATP luminescence, 48 h; Potency, µM (doses to about 46.2 µM), for the others: top-dose activity change, negative = growth inhibition, hits mostly inhibitors; 420,000 compounds, 15% hits; note: potency is the fitted concentration of half-maximal effect; nearly all actives have a fitted effect of over 55% in size
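Chicken DT40 Tdp1-/- cells stably complemented with human TDP1 were seeded at 400 cells/well with DMSO in place of 20 nM camptothecin. After compound pinning, cells grew at least 48 hr at 37 °C; viability read by CellTiter-Glo luminescence.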
HT1080 IDH1KD tx = qHTS for induction of synthetic lethality in tumor cells producing 2HG: qHTS for the HT-1080-IDH1KD cell line; Potency, µM (doses to about 46.1 µM), inactives show top-dose activity, negative = toxicity, most hits filed as cytotoxic; 360,000 compounds, 2% hits; HT-1080 IDH1 knockdown viability, ATP luminescence, 48 h;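 note: potency is the fitted concentration of half-maximal effect; 0% = DMSO wells and -100% = cell-free medium wells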
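Using the IDH1-knockdown HT-1080 line run in the same batch and compound series as the NT line, viability after 48 h at 37 °C was determined by CellTiter-Glo luminescence and expressed as % activity.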
The depositor's hits bear a star; u = inconclusive; x = no result shown; ! = a repeat was not active. Unless noted, calls come from the whole dose curve; as a rule, active = well fitted curve in the direction sought with a large enough effect; inconclusive = small, poorly fitted or top-dose-only effect, or another doubt; inactive = no such curve, though single readings can be large; an effect the other way counts as inactive or inconclusive. Unless noted, % is set by controls: 0 for no effect and ±100 for the full control effect.

SMILES | ELG1 repair inh | HT1080NT lethal | DT40 TDP1 CPT | IL1B secr inh | DT40 TDP1 no CPT | HT1080 IDH1KD tx
COC1/C=C/C=C(\C)Cc2cc(O)c(Cl)c(c2)N(C)C(=O)CC(OC(=O)C(C)C)C2(C)OC2C(C)C2CC1(O)NC(=O)O2 (configuration not stated) | x | 0.0092µM* | 0.0164µM* | 5.7 | 0.146µM* | u
CC[C@@H](C(=O)[C@@H](C)[C@@H](O)[C@H](C)[C@@H]1O[C@@H]([C@@H](CC)C(=O)O)CC[C@@H]1C)[C@H]1O[C@]2(C=C[C@@H](O)[C@]3(CC[C@@](C)([C@H]4CC[C@](O)(CC)[C@H](C)O4)O3)O2)[C@H](C)C[C@@H]1C | x | 0.517µM* | 0.581µM* | -110.7* | 0.517µM* | 2.91µM*
Cc1ccccc1-n1nc(C)c2c1NC(=O)CSC2c1ccc(N(C)C)cc1 (configuration not stated) | x | x | u | x | 18.4µM* | x
c1cnc(N2CC3(CCNCC3)C2)nc1 | x | x | 7.1% | x | -6.5% | x
COc1cccc(-c2nn(Cc3ccccc3)cc2C(=O)O)c1 | 4.6% | 6.7% | 15.3% | 16.6 | 2.4% | 13.8%
COc1ccc(NC(=O)N2CC[C@@]3(CCCN(C(=O)Oc4ccccc4)C3)C2)cc1 | x | x | 8.4% | x | -2.0% | x
Cc1c(C=C2C(=O)N(C)C(=S)N(C)C2=O)c2ccccc2n1CC(=O)NCC1CCCO1 (configuration not stated) | 2.7% | -5.3% | u | -6.5 | u | -15.8%
CN[C@@H](C)[C@H](O)c1ccccc1 | x | x | 17.8% | x | -10.6% | x
C/C(=N\Nc1ccccc1)c1c(O)n(-c2ccccc2)c(=O)[nH]c1=O | u | u | 7.8% | x | -6.8% | 4.61µM*
CCN(CC)C(=O)N[C@@H]1C=C2c3cccc4[nH]cc(c34)C[C@@H]2N(C)C1 | x | x | 21.1µM* | x | 9.44µM* | x
CCCNC(=O)N1[C@H]2CC[C@@H]1C(C(=O)OC)=C(c1c(C)noc1C)C2 | 29.3% | 8.7% | 9.2% | 28.3 | 7.5% | 11.0%
CC1CC(C)(O)CC(C(O)CC2CC(=O)NC(=O)C2)C1=O (configuration not stated) | x | u | 0.184µM* | -101.0* | 0.184µM* | 0.164µM*
CCC(C(N)=O)N1CCCC1=O (configuration not stated) | x | x | u | x | -17.6% | x
COC(=O)C(NC(C)=O)(Nc1nc2c(C)cc(C)cc2s1)C(F)(F)F (configuration not stated) | u | 15.8µM* | u | -9.5 | 15.8µM* | 12.6µM*
COc1cccc(C2CC3C(=O)C=CC2N3Cc2ccccc2)c1 (configuration not stated) | 2.9% | -23.3% | 20.6µM* | u | 16.4µM* | -26.3%
CNC1C2CN3CCC(O2)C13 (configuration not stated) | x | x | 1.7% | x | -3.4% | x
COc1cc(C2c3cc4c(c(O)c3CC3COC(=O)C32)OCO4)cc(OC)c1OC (configuration not stated) | x | 0.0052µM* | 0.092µM* | 24.1 | 0.116µM* | u
COc1ccc(-c2c3c(=O)n(C)c(=O)n(C)c3c3n2-c2ccccc2NC3c2ccccc2OC)cc1 (configuration not stated) | x | x | 10.3µM* | x | 14.6µM* | x
C[C@H]1Cn2cnc(C(=O)Nc3ccc(CNC(=O)OC(C)(C)C)cc3)c2C(=O)N1 | x | 23.3% | u | u | 13µM* | 1.8%
CNC(=O)c1cccn(Cc2cccc(C(F)(F)F)c2)c1=O | u | 10.0% | -7.7% | 92.7 | u | -13.1%
Cc1ccc(S(=O)(=O)N2Cc3ccccc3-n3nncc3C2)cc1 | x | 10.5% | u | 0.0 | u | 3.1%
